Data from PubChem BioAssay AID504832 (National Center for Advancing Translational Sciences (NCATS), 2011).
The campaign covered roughly 310,000 compounds. About 18,000 (5.8%) were called active. Inconclusive results (about 22%) are left out. The call rests on the fitted dose curve; in most records, active means well fitted inhibition curve with a large enough effect; inconclusive means small, poorly fitted or top-dose-only effect, or another doubt; inactive means no such curve, though single readings can be large or run the other way. Shown is part of a subset that was picked to be rich in actives.

Experiment: Primary qHTS for delayed death inhibitors of the malarial parasite plastid, 48 hour incubation
Details: P. falciparum luciferase growth in erythrocytes; series mostly up to 28.7 µM; activity change, negative = inhibition: at the top concentration
Excerpt: The goal of this screen is to discover new antimalarial compounds that act by inhibiting the development of the apicoplast in the malarial parasite Plasmodium falciparum. The biochemical processes that make this organelle essential for erythrocytic stage parasites are not well understood. However, antibiotics such as azithromycin and tetracycline, which target the apicoplast translational machinery, have a potent antimalarial effect.
We have developed a cell-based assay that measures parasite growth based on the expression of an integrated copy of a firefly luciferase reporter. To detect small molecules that cause this "delayed death" phenotype, erythrocytes infected with the luciferase-expressing parasites were incubated with compounds for either one or two generations, corresponding to 48 and 96 hours, respectively. Compounds that inhibit parasite growth in the second generation, but not the first, should be enriched in antimalarials that target the apicoplast. Growth inhibition is detected by a decrease in luciferase activity.
Assay Provider: David Fidock and Eric Ekland, Columbia University
Keywords: NIH Roadmap, MLPCN, MLI, MLSMR, qHTS, NCGC, qHTS, malaria, luciferase, viability
Four microliters of culture medium (RPMI 1640 with 0.5% w/v Albumax (GIBCO), 24 mM sodium bicarbonate and 10 ug/mL gentamycin) were dispensed by a Multi-drop Combi into white solid 1536-well plates (Grenier) and 23 nL compound was added by a pin tool. Four microliters of infected erythrocytes (2% hematocrit, 0.1% parasitemia final concentration) in culture medium were dispensed and the plates incubated for 48 hours at 37 C in 5% CO2. Two microliters of luciferase detection reagent was added and luminescence was detected by a ViewLux (PerkinElmer) reader.
On the % scale 0 is the no-effect control and ±100 the full control effect; potency means the concentration at half of the fitted maximal effect.

Q: With `NC(=O)COC(=O)/C=C/c1ccc2ccccc2n1` as the compound, how does the “activity change, negative = inhibition” value read?
A: The value was 0% (inactive).

Q: For `COc1cc(NC(=O)c2cc([N+](=O)[O-])ccc2Br)ccc1NC(=O)c1ccco1`, which “activity change, negative = inhibition” value is on record?
A: Its value is 12.6% (inactive).

Q: Which “activity change, negative = inhibition” value does the source give for `Cc1ccc(NS(=O)(=O)c2ccc(-c3ccc(=O)[nH]n3)o2)c(C)c1` here?
A: The value was 19.5% (inactive).

Q: With `COc1ccccc1-n1c(SCC(=O)Nc2cccc(C(=O)O)c2)nnc1-c1ccccc1O` as the compound, how does the “activity change, negative = inhibition” value read?
A: The value was -3.16% (inactive).

Q: Which “activity change, negative = inhibition” value does the source give for `N#C/C(=C\C1=C(N2CCOCC2)C(=C\c2ccccc2)/CC1)C(=O)Nc1ccccc1F` here?
A: Its value is -23.8% (inactive).

Q: For `COC(=O)c1ccc(C23CC4(C2)[C@H](CN(Cc2cccnc2)[C@@H]4c2ccccc2)C3c2ccc(Cl)nc2)cc1` (stereo not given in full), which Potency is on record?
A: The Potency was 10.4 µM (active).

Q: With `CCc1c(C)nc2c(OC)cccc2c1Cl` as the compound, how does the “activity change, negative = inhibition” value read?
A: Its value is 10.1% (inactive).

Q: For `Cc1ccc(C(=O)Nc2ccc3c(c2)OCO3)cc1S(=O)(=O)N1CCCCC1`, which “activity change, negative = inhibition” value is on record?
A: Its value is -24.7% (inactive).

Q: Which “activity change, negative = inhibition” value does the source give for `Cc1cccc(COc2ccccc2/C=N/Nc2ccc([N+](=O)[O-])cc2)c1` here?
A: Its value is -89.6% (inactive).

Q: With `Cc1nc(N2CCN(c3ccccn3)CC2)c2c(C)c(C(=O)Nc3ccc(F)cc3)sc2n1` as the compound, how does the Potency read?
A: Its Potency is 13.1 µM (active).

Q: For `N#C/C(=C(/O)Cc1cccc2ccccc12)c1nc2ccccc2s1`, which “activity change, negative = inhibition” value is on record?
A: The value was 1.6% (inactive).

Q: For `Cn1nnnc1SCC(=O)N1CCN(C(c2ccccc2)c2ccccc2)CC1`, which Potency is on record?
A: The Potency was 9.28 µM (active).

Q: With `CC1CCc2[nH]c3ccc(C(=O)N(C)CC(=O)Nc4cccc(F)c4)cc3c2C1` (stereo not given) as the compound, how does the “activity change, negative = inhibition” value read?
A: The value was -27.2% (inactive).

Q: Which “activity change, negative = inhibition” value does the source give for `COc1ccc(CN2CCC(n3nccc3NC(=O)CCCc3ccccc3)CC2)cc1C` here?
A: The value was -14.2% (inactive).

Q: With `CCC(C)N1CC(=O)N2Cc3[nH]c4ccccc4c3C[C@H]2C1=O` (stereo not given in full) as the compound, how does the “activity change, negative = inhibition” value read?
A: Its value is -9.23% (inactive).

Q: With `Cc1cc(=O)n2nc(N3CCCC(C(=O)NCc4ccc(Cl)cc4)C3)sc2n1` (stereo not given) as the compound, how does the “activity change, negative = inhibition” value read?
A: The value was -7.33% (inactive).

Q: With `CCN(C(=O)CSc1ncnc2c1cnn2-c1ccccc1)C1CCS(=O)(=O)C1` (stereo not given) as the compound, how does the “activity change, negative = inhibition” value read?
A: The value was 8.95% (inactive).

Q: For `COCCNC(=O)CN(Cc1ccco1)C(=O)CCC(=O)Nc1nccs1`, which “activity change, negative = inhibition” value is on record?
A: The value was 3.14% (inactive).

Q: With `CCn1c(-c2ccncc2)n[nH]c1=S` as the compound, how does the “activity change, negative = inhibition” value read?
A: Its value is 0.239% (inactive).

Q: Which Potency does the source give for `Cc1ccc(NC(=O)c2cccc(S(=O)(=O)N3CCCc4ccccc43)c2)nc1` here?
A: Its Potency is 4.15 µM (active).

Q: For `Cc1ccc(-c2csc(NNC(=O)c3ccccc3)n2)cc1`, which Potency is on record?
A: Its Potency is 2.33 µM (active).

Q: With `COc1ccc(OC(C)C(=O)NCCc2nc3ccccc3[nH]2)cc1` (stereo not given) as the compound, how does the “activity change, negative = inhibition” value read?
A: The value was -4.17% (inactive).

Q: With `COCCCn1c(SCC(=O)Nc2ccccc2)nnc1-c1ccncc1` as the compound, how does the “activity change, negative = inhibition” value read?
A: The value was -1.61% (inactive).

Q: Which “activity change, negative = inhibition” value does the source give for `O=C(Nc1ccc(Cl)cc1)Nc1ccc(Oc2cccnc2)nc1` here?
A: Its value is 61.4% (inactive).

Q: For `Cc1cc(C)c(S(=O)(=O)c2ccc(F)cc2C)c(=O)[nH]1`, which “activity change, negative = inhibition” value is on record?
A: Its value is -15.1% (inactive).

Q: For `O=C(CSCc1ccccc1)Nc1ccccc1`, which “activity change, negative = inhibition” value is on record?
A: Its value is 56.7% (inactive).

Q: Which Potency does the source give for `CS(=O)(=O)c1sc(C(=O)NC(=S)Nc2ccc(OC(F)(F)F)cc2)c2c1C=CCC2` here?
A: The Potency was 2.62 µM (active).

Q: Which “activity change, negative = inhibition” value does the source give for `Cc1ccc2occ(/C=N/NC(=O)c3ccccc3C)c(=O)c2c1` here?
A: The value was 33.4% (inactive).

Q: Which “activity change, negative = inhibition” value does the source give for `COc1ccc(-c2ocnc2C(=O)Nc2ccc3c(c2)CCC3)cc1` here?
A: The value was 16.9% (inactive).

Q: With `CCOC(=O)C1CCN(C(=O)COC(=O)C2CCN(S(=O)(=O)c3ccc4c(c3)OCCO4)CC2)CC1` as the compound, how does the Potency read?
A: The Potency was 13.1 µM (active).

Q: Which “activity change, negative = inhibition” value does the source give for `CCCc1ccc(OCCNC(=O)c2ccccc2Br)cc1` here?
A: The value was -24.5% (inactive).

Q: With `O=C(C1CCC(=O)N(C2CC2)C1)N1CCN(c2ccc(Cl)cc2)CC1` (stereo not given) as the compound, how does the “activity change, negative = inhibition” value read?
A: Its value is -14.5% (inactive).

Q: Which “activity change, negative = inhibition” value does the source give for `CC(C)c1ccc(C(=O)OC2CCOC2=O)cc1` (stereo not given) here?
A: Its value is 11.3% (inactive).

Q: Which “activity change, negative = inhibition” value does the source give for `COc1ccc(CNC(=O)[C@H](Cc2c[nH]c3ccccc23)NC(C)=O)cc1OC` here?
A: Its value is 6% (inactive).

Q: For `COc1ccc(-c2c3c(=O)n(C)c(=O)n(C)c3cn2-c2cccc(OC)c2)cc1`, which Potency is on record?
A: Its Potency is 11.7 µM (active).

Q: Which “activity change, negative = inhibition” value does the source give for `CCCn1c(N)c(N(CCOC)C(=O)C2CCCC2)c(=O)[nH]c1=O` here?
A: The value was -0.556% (inactive).

Q: For `COc1ccc(Cl)cc1NC(=O)c1cccc(N2C(=O)C3CC=CCC3C2=O)c1` (stereo not given), which “activity change, negative = inhibition” value is on record?
A: The value was 20.4% (inactive).

Q: For `Nc1nnc(SCC(=O)NCC(=O)Nc2ccc(F)c(F)c2F)s1`, which “activity change, negative = inhibition” value is on record?
A: Its value is 5.81% (inactive).

Q: Which Potency does the source give for `COc1ccc(O)c(C(=O)c2cnc3c(c2)c(-c2ccc(F)cc2)c(C#N)c(=O)n3C)c1` here?
A: The Potency was 1.65 µM (active).

Q: For `CN(CC(=O)Nc1ccc(F)c(F)c1F)C(=O)Cn1cnc2c1c(=O)n(C)c(=O)n2C`, which “activity change, negative = inhibition” value is on record?
A: Its value is 4.25% (inactive).

Q: With `Nc1cc(=O)nc(SCc2ccccc2)n1Cc1ccco1` as the compound, how does the “activity change, negative = inhibition” value read?
A: Its value is -0.468% (inactive).

Q: For `CC(CC(=O)N1CCN(S(=O)(=O)c2ccccc2)CC1)n1cncn1` (stereo not given), which “activity change, negative = inhibition” value is on record?
A: The value was 21.2% (inactive).

Q: With `CCOC(=O)c1cc(-c2ccccc2C)n(Cc2cc(C)no2)n1` as the compound, how does the “activity change, negative = inhibition” value read?
A: Its value is -12.3% (inactive).

Q: With `Cc1ccc(OCC(=O)NCCCNC(=O)c2ccco2)cc1C` as the compound, how does the “activity change, negative = inhibition” value read?
A: The value was -9.91% (inactive).

Q: Which “activity change, negative = inhibition” value does the source give for `O=C(Cc1cccs1)Nc1ccc([N+](=O)[O-])cc1` here?
A: Its value is -2.04% (inactive).

Q: For `O=C(Nc1ccc(O)cc1)c1ccc(NC(=O)c2ccco2)cc1`, which “activity change, negative = inhibition” value is on record?
A: The value was 81.7% (inactive).

Q: For `CCCCOC(=O)Cn1c(=N)n(CCN(CC)CC)c2ccccc21`, which “activity change, negative = inhibition” value is on record?
A: Its value is 19.6% (inactive).

Q: Which “activity change, negative = inhibition” value does the source give for `CSc1nc(-c2ccccc2)nc(C(Cl)Cl)n1` here?
A: The value was 0.843% (inactive).

Q: For `CCCC[C@@H]1CN=C(N)N1CCc1cc(C(F)(F)F)cc(C(F)(F)F)c1`, which Potency is on record?
A: The Potency was 5.22 µM (active).

Q: Which “activity change, negative = inhibition” value does the source give for `O=C(CN1CCN(Cc2ccccc2)CC1)Nc1ccc(F)c(F)c1` here?
A: The value was -8.06% (inactive).

Q: With `CC1=C(C(=O)OC(C)(C)C)C(c2ccc(Br)cc2)NC(=O)N1CCCC(=O)O` (stereo not given) as the compound, how does the “activity change, negative = inhibition” value read?
A: The value was 2.52% (inactive).

Q: With `Cc1nc(COc2cc3oc(=O)cc(C)c3cc2Cl)cs1` as the compound, how does the “activity change, negative = inhibition” value read?
A: Its value is 56.1% (inactive).

Q: With `O=[N+]([O-])c1ccccc1S(=O)(=O)Nc1cccc2cccnc12` as the compound, how does the Potency read?
A: The Potency was 2.33 µM (active).

Q: For `O=C(COC(=O)c1cccs1)Nc1ccccc1Cl`, which “activity change, negative = inhibition” value is on record?
A: Its value is 4.31% (inactive).

Q: Which “activity change, negative = inhibition” value does the source give for `Cc1cccc2[nH]c(CN(C)C(=O)C3CCC(=O)N(CCc4ccccc4)C3)nc12` (stereo not given) here?
A: The value was -17.7% (inactive).

Q: With `O=C(NCc1cc(F)cc(C(F)(F)F)c1)C1CCC(=O)N(C2CCCC2)C1` (stereo not given) as the compound, how does the “activity change, negative = inhibition” value read?
A: The value was -11.5% (inactive).

Q: Which “activity change, negative = inhibition” value does the source give for `CC(=O)N1CCSc2ccc(S(=O)(=O)N3CCC(C)CC3)cc21` here?
A: The value was 1.61% (inactive).

Q: With `NC(=O)C1CCCN(CC(=O)N2CCN(c3ccccc3)CC2)C1` (stereo not given) as the compound, how does the “activity change, negative = inhibition” value read?
A: Its value is 21.6% (inactive).

Q: With `CCOC(=O)C1=C(CC)Nc2ccccc2N=C1N` as the compound, how does the “activity change, negative = inhibition” value read?
A: The value was 10.7% (inactive).

Q: For `COc1cc2[nH]c(=O)n(Cc3ccc(C(=O)NC4CCN(Cc5ccccc5)CC4)cc3)c(=O)c2cc1OC`, which Potency is on record?
A: The Potency was 13.1 µM (active).

Q: With `O=S(=O)(c1ccc(-c2ccno2)s1)N1CCCCC1` as the compound, how does the “activity change, negative = inhibition” value read?
A: The value was 3.71% (inactive).

Q: With `Cc1ccc(CNC(=O)CSc2nnc3c(n2)[nH]c2ccc(F)cc23)cc1` as the compound, how does the “activity change, negative = inhibition” value read?
A: Its value is 1.4% (inactive).

Q: With `CC(CN1CCOCC1)OC(=O)c1ccc(Cl)cc1Cl` (stereo not given) as the compound, how does the “activity change, negative = inhibition” value read?
A: The value was 2.65% (inactive).

Q: With `CCc1cccc(CC)c1NC(=S)Nc1ccc2cn[nH]c2c1` as the compound, how does the “activity change, negative = inhibition” value read?
A: The value was -10.8% (inactive).

Q: With `CCN(CC)CCn1cnc2c1c(=O)[nH]c(=O)n2Cc1ccccc1` as the compound, how does the “activity change, negative = inhibition” value read?
A: Its value is 11.6% (inactive).
